Consider 22 molecules from PubChem BioAssay (EPA / NIEHS).

Active and inactive are the calls of the source. The calls were made as follows: active = hit-call score of the fitted dose curve at least 0.9, where 1 is the maximum; inactive = score below 0.9.

This test is described as follows: BSK_BE3C_SRB: Viability Assessment in the BioMAP Diversity Plus: BE3C Assay (AID 2283028).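 As to AC50: fitted both ways so AC50 may mark signal gain or loss versus DMSO.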 The following applies: primary human bronchial epithelial cells. Summed up: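 Human primary bronchial epithelial cells were exposed to test chemicals for 24 h. Total protein in parallel cultures was then measured by staining with 0.1% sulforhodamine B after 10% TCA fixation, with absorbance read at 560 nm. Activity was fitted bidirectionally against DMSO.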
On to `CN(C)C(=O)NC1(c2ccccc2)CCN(CCC[C@]2(c3ccc(Cl)c(Cl)c3)CCCN(C(=O)c3ccccc3)C2)CC1`, for which the result was inactive.

On to `CCCCOC(=O)CCCCC(=O)OCCCC`, for which the outcome was inactive. Still for that read-out and setting: in the case of `C=CCCCCCCCCCCCC` it was “inactive”. The same measure, in the same setting: next, `Nc1nc(Cl)nc2c1ncn2[C@H]1C[C@H](O)[C@@H](CO)O1`: “inactive”; `Cc1ccc(C(C)(C)C)c(O)c1`: “inactive”; `Oc1ccccc1O`: “inactive”. Same read-out and setting: in the case of `CCCCC(CC)COC(=O)CCCCCCCC(=O)OCC(CC)CCCC` (configuration not stated) it was “inactive”. `CCCCCCCCCCCCCCOS(=O)(=O)O`: the AC50 was 21.2 µM (active). Take `O=C(O)c1cccnc1`: the outcome was inactive. With `Nc1nc(=S)c2[nH]cnc2[nH]1`, the outcome was inactive. As to `CCN(CC)CCOc1ccc(C(=C(Cl)c2ccccc2)c2ccccc2)cc1`, the half-maximal activity concentration (AC50) was 27.8 µM (active). In the case of `CCCCc1nc2cccnc2n1Cc1ccc(-c2ccccc2-c2nnn[nH]2)cc1`, the outcome was inactive. The same measure, in the same setting: next, `CC(C)c1cccc(C(C)C)c1`: “inactive”; `O=C1O[C@H]([C@H](O)CO)C(O)=C1O`: “inactive”. Same read-out and setting: next, `O=[Si]=O`: “inactive”; `CC(=O)O`: “inactive”.

On to `CS(=O)(=O)c1ccc([C@@H](C[C@H]2CCC(=O)C2)C(=O)Nc2cnccn2)cc1Cl`, for which the outcome was inactive.

On to `CC(C)(O)c1ccc(CNC(=O)c2cccnc2Oc2ccc(F)cc2)cc1`, for which the outcome was inactive. Consider `O=NO`, for which the result was inactive.

Consider `CC(=O)O[C@]1(C(C)=O)CC[C@H]2[C@@H]3C=C(Cl)C4=CC(=O)[C@@H]5C[C@@H]5[C@]4(C)[C@H]3CC[C@@]21C`, for which the result was inactive.

Turning to `CCCCC(CC)CO` (configuration not stated), the result was inactive. Same read-out and setting: next, `COc1ccc(OC(F)(F)F)cc1CN[C@H]1CCCN[C@H]1c1ccccc1`: “inactive”.

The AC50 is the concentration at which the activity in the assay is half-maximal.
